# Rows were chosen to be rich in hits. Some 3% of all compounds tested hit in one or more screens of this group.
# SKOV3 invasion: blocks SKOV3ip1 adhesion and invasion in omental model. 46,000 compounds, 0.1% hits. Potency, µM (highest dose often 45.8 µM), for the others: at the top dose activity change, negative = inhibition, usual class: inhibitors. SKOV3ip1-GFP adhesion/invasion on 3D omental model, fluorescence. AID 1963576;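 note: potency is the fitted concentration of half-maximal effect; plate controls were DMSO wells for no effect and tomatine positive control wells for full effect; nearly all actives have a fitted effect of over 65% in size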
#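 Adhesion/invasion was scored as fixed GFP-labeled SKOV3ip1 cell counts (488/509 nm), normalized to DMSO and tomatine controls. Cancer cells in serum-free medium, with four compound doses (0.36-46 umol/L), sat 2 hr at RT then 16 hr at 37 C on a 48 hr fibroblast/mesothelial/ECM culture.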
# PMP22 txn prim: PMP22 gene transcription modulation | S16 Pmp22-F2sN Schwann cells, FLuc/NLuc coincidence luminescence, 24 h | Potency, µM (doses to about 57.5 µM), for the others: top-dose activity change, negative = inhibition, usual class: inhibitors | 43,000 compounds, 2% hits; active = clear falling dose curves in both reporters; inconclusive = both reporters move, but less clearly or upward; inactive = either reporter flat; the % is the NLuc reporter signal; note: potency is the fitted concentration of half-maximal effect; % is set by controls: 0 for no effect and ±100 for the full control effect
#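 Reporter cells (S16 Pmp22-F2sN, 500–1,000 per well) exposed to compounds for 24 h, 37C, 5% CO2; lysis with FLuc read after 10 min, then Stop&Glo and NLuc read after 10 min.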
# p53null 39C kill: selectivity test: cytotoxicity in p53 null cells, nonpermissive temperature; H1299 p53-null (neo) cells, 39C, ATPlite viability, 24 h; 55,000 compounds, 0.97% hits; Potency, µM (doses to about 46.1 µM), without a hit: at the highest dose activity, negative = cell killing, hits mostly cytotoxic;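 note: potency is the fitted concentration of half-maximal effect; 0% = DMSO only and -100% = full killing by 100 µM tamoxifen; nearly all actives have a fitted effect of over 50% in size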
#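 ATP-luminescence viability readout (ATPlite, 20 min RT) after 24 hr compound treatment at 39C of H1299-neo or H1299-p53A138V cells; titration up to 46 uM; normalized to DMSO and 100 uM tamoxifen; Hill-fit AC50.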
# S16 F2sN tox: cytotoxicity in S16 Pmp22-F2sN Schwann cells. S16 Pmp22-F2sN Schwann cells viability, CellTiter-Glo, 24 h. Potency, µM (titrated, usually from 57.5 µM), for inactives: top-dose activity change, negative = cytotoxicity, actives largely listed as cytotoxic. 43,000 compounds, 0.48% hits; note: potency is the fitted concentration of half-maximal effect; % is set by controls: 0 for no effect and ±100 for the full control effect; nearly all actives have a fitted effect of over 65% in size
#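 Viability was measured by CellTiter-Glo luminescence (15 min, room temperature). This followed 24 h at 37 °C of compound exposure (23 nL pin transfer) in S16 Pmp22-F2sN Schwann cells, 500-1,000 per well.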
# pS6 MEF inh: mTORC1 pathway inhibition measured by phospho-rpS6; Tsc2-/- p53-/- MEF, phospho-rpS6 immunofluorescence/PI, 24 h; Potency, µM (highest dose often 38.3 µM), for the others: top-dose activity change, negative = inhibition, usual class: inhibitors; 44,000 compounds, 0.78% hits; AID 493208;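 note: potency is the fitted concentration of half-maximal effect; plate controls were DMSO for no effect and rapamycin for full effect; nearly all actives have a fitted effect of over 50% in size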
#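 Tsc2-/-, p53-/- MEFs (empty-vector stable line) in DMEM + 10% FBS were treated with compounds 24 h at 37 degree Celsius, fixed, and immunostained for phospho-rpS6 (Alexa-488) with propidium iodide counterstain. Laser-scanning cytometry gave % positive cells, normalized against 7.5 nM rapamycin and DMSO.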
# p53null 32C kill: p53 null cell cytotoxicity, permissive temperature | 55,000 compounds, 0.62% hits | AID 903 | H1299-neo p53 null cells, ATP luminescence, 24 h, 32C | Potency, µM (top dose mostly 46.1 µM), without a hit: top-dose activity change, negative = cytotoxicity, hits mostly cytotoxic;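 note: potency is the fitted concentration of half-maximal effect; 0% = DMSO only and -100% = full killing by 100 µM tamoxifen; nearly all actives have a fitted effect of over 55% in size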
#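 H1299-neo (p53-null) cells, 600/well, were pre-incubated overnight at 37C, then exposed to compounds at up to 46 uM for 24 hr at 32C. Viability was measured as ATP content by luminescence, and AC50 values came from Hill fits.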
# NLuc saturating: NanoLuc enzyme inhibition artifact for PMP22 screen. Secreted NLuc enzyme (filtered S16 cell medium), Nano-Glo luminescence. Potency, µM (titrated, usually from 57.5 µM), without a hit: at the top dose activity change, negative = inhibition, most hits filed as inhibitors. 690 compounds, 4% hits. AID 1508638. shares compounds with PMP22 txn prim; note: potency is the fitted concentration of half-maximal effect; % is set by controls: 0 for no effect and ±100 for the full control effect
# NLuc Km counter: inhibits NanoLuc under Km conditions, PMP22 counter-screen; shares compounds with PMP22 txn prim; secreted NLuc enzyme, coelenterazine luminescence, Km conditions; Potency, µM (doses to about 57.5 µM), for the others: at the top dose activity change, negative = inhibition, usual class: inhibitors; 690 compounds, 5% hits; note: potency is the fitted concentration of half-maximal effect; % is set by controls: 0 for no effect and ±100 for the full control effect
# FLuc counter: inhibits firefly luciferase, PMP22 counter-screen; Potency, µM (top dose mostly 57.5 µM), inactives show top-dose activity, negative = inhibition, actives largely listed as inhibitors; shares compounds with PMP22 txn prim; purified P. pyralis FLuc, luminescence, 10 min; 690 tested, under 10 active; AID 1508640; note: % of control where 0% means no effect
# Target sequence (P08659 whole entry, looked up): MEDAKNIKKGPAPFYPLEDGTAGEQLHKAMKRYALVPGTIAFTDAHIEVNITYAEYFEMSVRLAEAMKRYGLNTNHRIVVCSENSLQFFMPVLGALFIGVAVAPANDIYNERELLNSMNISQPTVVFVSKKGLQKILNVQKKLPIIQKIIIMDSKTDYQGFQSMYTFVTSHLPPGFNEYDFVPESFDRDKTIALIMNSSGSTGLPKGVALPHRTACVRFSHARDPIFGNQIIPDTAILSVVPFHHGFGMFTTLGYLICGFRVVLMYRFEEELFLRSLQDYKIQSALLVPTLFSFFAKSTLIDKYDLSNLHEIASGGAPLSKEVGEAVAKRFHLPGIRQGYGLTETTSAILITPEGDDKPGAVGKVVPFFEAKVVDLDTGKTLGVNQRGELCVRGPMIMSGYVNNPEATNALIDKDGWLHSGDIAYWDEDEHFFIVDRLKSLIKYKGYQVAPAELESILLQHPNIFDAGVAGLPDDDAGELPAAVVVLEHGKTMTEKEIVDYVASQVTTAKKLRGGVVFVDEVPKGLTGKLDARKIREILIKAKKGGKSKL
# S16 F2sN tox cnf: S16 Schwann cell cytotoxicity, confirmatory. Potency, µM (top dose mostly 57.5 µM), for inactives: top-dose activity change, negative = viability loss, hits mostly cytotoxic. shares compounds with PMP22 txn prim. S16 Schwann cells viability, CellTiter-Glo ATP luminescence, 24 h. 690 compounds, 7% hits. AID 1508641; note: potency is the fitted concentration of half-maximal effect; % is set by controls: 0 for no effect and ±100 for the full control effect
# PMP22 txn cnf: PMP22 transcription modulation, confirmatory; shares compounds with PMP22 txn prim; S16 Schwann cells Pmp22-F2sN, dual luciferase, 24 h; Potency, µM (series often up to 57.5 µM), for inactives: at the highest dose activity change, negative = inhibition, most hits filed as inhibitors; 690 compounds, 22% hits; AID 1508646; active = clear falling dose curves in both reporters; inconclusive = both reporters move, but less clearly or upward; inactive = either reporter flat; the % is the FLuc reporter signal; note: potency is the fitted concentration of half-maximal effect
# PMP22 prot conf: confirmation of modulators of rat PMP22 protein expression. 95 tested, under 10 active. shares compounds with PMP22 txn prim. S16 Schwann cells Pmp22-HiBiT, luminescence, 48 h. Potency, µM (series often up to 27.9 µM), for the others: at the highest dose activity change, negative = inhibition, hits mostly inhibitors. AID 1508647
# Target sequence (P25094 whole entry, looked up): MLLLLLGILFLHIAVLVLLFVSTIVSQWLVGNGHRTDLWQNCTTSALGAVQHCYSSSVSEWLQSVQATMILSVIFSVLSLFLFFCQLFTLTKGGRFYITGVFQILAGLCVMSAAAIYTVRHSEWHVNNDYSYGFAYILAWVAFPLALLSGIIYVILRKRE
# * = called active by the depositor; i = inactive; ? = inconclusive; / = no result given. Unless noted, calls come from the whole dose curve; as a rule, active = well fitted curve in the direction sought with a large enough effect; inconclusive = small, poorly fitted or top-dose-only effect, or another doubt; inactive = no such curve, though single readings can be large; an effect the other way counts as inactive or inconclusive.
SMILES,SKOV3 invasion,PMP22 txn prim,p53null 39C kill,S16 F2sN tox,pS6 MEF inh,p53null 32C kill,NLuc saturating,NLuc Km counter,FLuc counter,S16 F2sN tox cnf,PMP22 txn cnf,others
C[C@](Cc1c[nH]c2ccccc12)(NC(=O)OC1C2CC3CC(C2)CC1C3)C(=O)NC[C@H](NC(=O)CCC(=O)O)c1ccccc1 (stereo partly specified),2.0%,/,/,/,/,/,/,/,/,/,/,
CCOCCCNC(=O)NC(C)c1c(-n2cccc2)sc2c1CCN(CC)C2 (stereo unspecified),-2.7%,16.3µM*,11.7%,0.9%,0.5%,3.3%,-5.6%,0.2%,7.4%,-20.6%,14.2%,
CCNC(=O)c1noc(-c2cc(C(C)C)c(O)cc2O)c1-c1ccc(CN2CCOCC2)cc1,34.6%,/,/,/,/,/,/,/,/,/,/,
CCOc1cc(CNc2ccc(O)cc2)cc(Br)c1OCc1ccccc1,-0.2%,8.54µM*,?,?,-7.8%,11.9%,?,?,-10.8%,11.4%,14.5µM*,PMP22 prot conf=-10.7%
CCc1ccc(NCc2cc3cc(OC)c(OC)cc3n(CC(=O)Nc3cc(C)ccc3C)c2=O)cc1,i,11.3µM*,-15.2%,8.4%,1.8%,6.8%,-10.7%,8.7%,-1.1%,-10.0%,?,
COc1ccc(CCNC(=O)c2ccc(Cn3c(=O)c4ccccc4n(Cc4cccc(F)c4)c3=O)cc2)cc1OC,i,?,?,-7.9%,3.9%,6.1%,/,/,/,/,/,
Cc1ccc(Cl)cc1N1CCN(C(=O)c2ccc(C)c(-n3c(C)nc4cccnc43)c2)CC1,5.4%,18.9µM*,61.9%,?,-3.0%,15.2%,21.7µM*,19.3µM*,6.6%,-14.3%,?,
c1cc(OCCN2CCCCC2)cc(-c2n[nH]c3ccc(-c4ncn[nH]4)cc23)c1,30.2%,/,/,/,/,/,/,/,/,/,/,
CCN1CCOC(=O)C1CC(=O)Nc1ccccc1C(F)(F)F (stereo unspecified),i,?,/,-3.0%,?,/,/,/,/,/,/,
Cc1ccc(CSc2nc3ccc(NC(=O)COc4ccccc4)cc3s2)cc1,-5.6%,15µM*,15.3%,6.7%,0.7%,-9.7%,1.4%,2.0%,5.9%,-16.3%,-24.8%,
COc1cccc(NC(=O)CSc2ncc3c(n2)-c2ccc(Cl)cc2N(C)S3(=O)=O)c1,6.1%,2.53µM*,-0.8%,-7.1%,0.4%,2.5%,-6.4%,0.4%,-1.0%,-1.0%,?,
Cc1cc(Nc2cccc(C(F)(F)F)c2)nc2ccc(NC(=O)c3cncc(Br)c3)cc12,i,?,-20.1%,?,-28.4%,-3.0%,/,/,/,/,/,
CC(C=CC1=C(C)CCCC1(C)C)=CC=CC(C)=CC(=O)O,-24.4%,/,/,/,/,/,/,/,/,/,/,
CCOc1ccc(C(=O)Nc2ccc3nc(SCc4ccccc4)sc3c2)cc1,9.7%,8.91µM*,-23.9%,9.5%,-13.0%,-13.8%,-6.6%,2.3%,3.2%,?,18.3µM*,
Cc1ccc(C)c(Nc2nn3c(=O)c4ccc(C(=O)NCCc5ccccc5)cc4nc3s2)c1,i,13.3µM*,-15.5%,16.8%,1.4%,-8.9%,?,-1.7%,-0.9%,19.3µM*,10.9µM*,
CO[C@@H]1C(N(C)C(=O)c2ccccc2)C[C@H]2O[C@]1(C)n1c3ccccc3c3c4c(c5c6ccccc6n2c5c31)C(=O)NC4=O (stereo partly specified),-8.0%,/,/,/,/,/,/,/,/,/,/,
Nc1ncnc2ccccc12,1.7%,/,/,/,/,/,/,/,/,/,/,
CCN(C(=O)c1cc2c(s1)-c1ccccc1OC2)c1cccc(C(F)(F)F)c1,4.8%,20µM*,18.6%,4.1%,-8.7%,13.5%,?,-19.7%,0.2%,?,-22.8%,
CC(=O)c1cccc(NC(=O)c2noc3c2CCCC3)c1,31.5%,/,?,/,1.1%,?,/,/,/,/,/,
COc1ccc(Nc2nc3c(S(=O)(=O)c4ccccc4)nnn3c3ccc(Cl)cc23)cc1,1.5%,8.91µM*,-25.1%,?,-9.1%,?,-0.1%,5.5%,1.3%,?,13.8µM*,PMP22 prot conf=?
COc1ccc(-c2noc(CSc3nnc(-c4ccncc4)n3-c3ccccc3)n2)cc1,i,13.5µM*,-9.3%,?,-6.8%,-2.3%,?,?,-22.3%,-13.5%,6.15µM*,
N#CC(=C(N)Sc1ccc(N)cc1)c1ccccc1C(F)(F)F,6.9%,/,/,/,/,/,/,/,/,/,/,
c1cc(-c2cnn3cc(-c4ccc(OCCN5CCCCC5)cc4)cnc23)ccn1,54.1%,/,/,/,/,/,/,/,/,/,/,
CNC1CCC(N(Cc2cccc(-c3ccncc3)c2)C(=O)c2sc3c(F)ccc(F)c3c2Cl)CC1 (stereo unspecified),-3.6%,/,/,/,/,/,/,/,/,/,/,
Cc1cc(CN2CCN(c3c(Br)cnc4nc(-c5ccc(N6CCN(C)CC6)cc5)[nH]c34)CC2)no1,2.8%,/,/,/,/,/,/,/,/,/,/,
